GAA inh – qHTS Assay for Inhibitors of Human alpha-Glucosidase as a Potential Chaperone Treatment of Pompe Disease | 0.005% of 200,000 active | Lysosomal alpha-glucosidase (Homo sapiens), P10253 | purified human GAA, 4-MU-alpha-glucoside fluorescence | Potency, µM (doses to about 76.9 µM), for the others: top-dose activity change, negative = inhibition, usual class: inhibitors;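 also: potency is read from the fitted curve at half-maximal effect; plate controls were uninhibited enzyme wells for no effect and no-enzyme background for full effect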
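qHTS format, compound range up to 77 uM. Human lysosomal enzyme at 4 nM, 400 uM 4-MU glucoside substrate, pH 5.0, 20 min room temperature; fluorescence after alkaline stop gives activity normalized to controls.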
N370S GC – qHTS Assay for Inhibitors and Activators of N370S glucocerebrosidase as a Potential Chaperone Treatment of Gaucher Disease. Lysosomal acid glucosylceramidase (Homo sapiens), P04062. N370S GC spleen homogenate, 4MU-glucoside fluorescence. Potency, µM (series often up to 59.4 µM), for inactives: at the highest dose activity change, negative = inhibition, hits mostly inhibitors. 0.092% of 330,000 active;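 also: potency is read from the fitted curve at half-maximal effect; 0% = full enzyme activity and -100% = no enzyme basal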
aGlu spleen mod – qHTS Assay for Inhibitors and Activators of Human alpha-Glucosidase From Spleen Homogenate. human spleen homogenate, 4-MU-alpha-glucoside fluorescence. Potency, µM (top dose mostly 79.9 µM), without a hit: at the top dose activity change, negative = inhibition, hits mostly inhibitors. 0.006% of 240,000 active;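 also: potency is read from the fitted curve at half-maximal effect; 0% = enzyme with vehicle and -100% = no enzyme basal signal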
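Compounds were titrated against alpha-glucosidase in spleen homogenate at pH 5.0, with 1 mM 4-methylumbelliferyl substrate for 40 min at 37 C. Reactions were quenched with pH 10 NaOH/glycine and fluorescence measured.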
GAA glycogen – qHTS Assay for Inhibitors and Activators of Human alpha-Glucosidase Cleavage of Glycogen; AID 2100, 2009; 0.38% of 300,000 active; Lysosomal alpha-glucosidase (Homo sapiens), P10253; recombinant GAA, glycogen substrate, Amplex Red glucose oxidase fluorescence; Potency, µM (titrated, usually from 76.4 µM), for inactives: top-dose activity change, negative = inhibition, hits mostly inhibitors;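 also: potency is read from the fitted curve at half-maximal effect; 0% = full enzyme reaction and -100% = no-enzyme basal signal; the screen sought inhibitors and activators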
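Recombinant human alpha-glucosidase (4 nM final) hydrolysed bovine liver glycogen (30 ug) for 40 min at 37 C in pH 5.0 citrate/phosphate with 0.01% Tween-20. Released glucose detected by glucose oxidase/Amplex Red, Ex 573/Em 610 nm. Compounds up to 77 uM; AC50 from Hill fits.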
GLA spleen mod – qHTS Assay for Inhibitors and Activators of Human alpha-Galactosidase From Spleen Homogenate; Potency, µM (series often up to 80 µM), without a hit: at the highest dose activity change, negative = inhibition, hits mostly inhibitors; human spleen homogenate, 4MU-alpha-Gal fluorescence, 40 min; 0.008% of 240,000 active; Alpha-galactosidase A (Homo sapiens), P06280; AID 2107, 2009;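 also: potency is read from the fitted curve at half-maximal effect; 0% = enzyme with vehicle and -100% = no enzyme basal signal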
Target sequence (P06280 32-429 limits assumed): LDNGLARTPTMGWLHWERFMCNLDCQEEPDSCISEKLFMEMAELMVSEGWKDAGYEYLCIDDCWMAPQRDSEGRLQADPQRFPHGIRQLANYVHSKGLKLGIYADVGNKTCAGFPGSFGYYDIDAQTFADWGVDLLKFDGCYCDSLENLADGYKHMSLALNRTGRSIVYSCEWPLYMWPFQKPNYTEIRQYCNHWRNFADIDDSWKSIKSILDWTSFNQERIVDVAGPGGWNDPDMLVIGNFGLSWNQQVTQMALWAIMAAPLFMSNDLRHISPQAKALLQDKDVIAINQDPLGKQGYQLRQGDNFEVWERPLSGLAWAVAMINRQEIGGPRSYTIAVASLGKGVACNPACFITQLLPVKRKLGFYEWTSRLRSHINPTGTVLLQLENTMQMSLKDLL
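Spleen homogenate 1 ug + cpd (titration) + 4-MU-alpha-D-galactopyranoside 1 mM; 37C 40 min; 50 mM citrate/phosphate pH 5.0, 0.01% Tween-20; stop pH 10; fluorescence 365/440; AC50 via Hill.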
GLA inh pH 4.5 – qHTS Assay for Inhibitors of Human alpha-Galactosidase at pH 4.5. Alpha-galactosidase A (Homo sapiens), P06280. purified enzyme, 4-MU-alpha-Gal fluorescence, pH 4.5. activity change, negative = inhibition, % at 105 µM. 230,000 tested, under 10 active. AID 1467, 2008;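 also: 0% = full activity with enzyme and -100% = basal without enzyme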
* hit, by the source's call; u = inconclusive; x = no result given; ! = not confirmed by another sample; [ ] = dose if it differs, or a comment. Most compounds without a hit are left out; they make up all but 0.41% or so of the library. Calls follow the shape of the dose curve; as a rule, active = well fitted curve in the direction sought with a large enough effect; inconclusive = small, poorly fitted or top-dose-only effect, or another doubt; inactive = no such curve, though single readings can be large; an effect the other way counts as inactive or inconclusive.

SMILES	GAA inh	N370S GC	aGlu spleen mod	GAA glycogen	GLA spleen mod	GLA inh pH 4.5
CC(C)C[C@H](NC(=O)[C@H](Cc1ccccc1)NC(=O)[C@H](Cc1ccccc1)NC(=O)[C@@H](N)CO)C(=O)N[C@@H](CCCN=C(N)N)C(=O)N[C@@H](CC(N)=O)C(=O)O	x	-3%	0%	x	5%	x
COc1cc(CN2CCN(C(=O)CC(C)C)CC2)cc(OC)c1O	-5%	-20%	3%	40µM*	0%	-6
CSCC[C@H](NC(=O)[C@H](CC(C)C)NC(=O)CNC(=O)[C@H](Cc1ccc(O)cc1)NC(=O)[C@H](Cc1ccccc1)NC(=O)[C@H](CCC(N)=O)NC(=O)[C@H](CCC(N)=O)NC(=O)[C@@H]1CCCN1C(=O)[C@H](CCCCN)NC(=O)[C@@H]1CCCN1C(=O)[C@@H](N)CCCN=C(N)N)C(N)=O	x	-10%	1%	x	-17%	x
COc1ccc(S(=O)(=O)N2CCN(Cc3cccc(OC)c3)CC2)cc1	x	-12%	x	5%[76.3 µM]	x	x
Cc1ccc(-c2nc3cnccn3c2Nc2ccc3c(c2)OCO3)o1	u	0%	-6%	7.9µM*	-8%	u
CN1CCc2ccc3c4c2[C@]1(C)Cc1cccc(c1-4)OCO3	x	1%	3%	x	-25%	x
c1ccc(CNc2nc(-c3cccs3)nc3ccccc23)cc1	-3%	0.5µM*	-3%	7%	-5%	-6
CC(=O)Nc1ccc(Nc2nnc(-c3ccc(C)c(S(=O)(=O)NCCO)c3)c3ccccc23)cc1	x	-5%	x	-10%[76.3 µM]	x	x
Cc1ccc(Nc2nc(-c3c(C)nc4ccccn34)cs2)cc1	-7%	-10%	6%	28µM*	9%	-7
COc1ccc(S(=O)(=O)Nc2ccc(O)c3ccccc23)cc1	5%	1%	6%	9.9µM*	-4%	-6
COc1ccc(S(=O)(=O)Nc2cc3c(cc2NCc2ccccc2)n(C)c(=O)n3C)cc1	x	x	x	10µM*	x	x
Cc1cccc(Nc2cc(C)c3c(O)cccc3n2)c1C	-2%	-16%	-1%	10µM*	-3%	-10
COc1ccc(OC)c(C2=Nn3c(nnc3-c3ccccc3C)SC2)c1	x	12%	1%	x	1%	x
O=C1Cc2cc(S(=O)(=O)N3CCN(c4cccc(C(F)(F)F)c4)CC3)ccc2N1	x	x	x	9.5µM*	x	x
CCN(CC)c1ccc(/C=N/Nc2ccccc2)c(O)c1	-10%	2%	6%	18µM*	-1%	-10
CC(C)(C)/C(O)=C/c1nc2cc(Cl)ccc2oc1=O	x	-9%	3%	3.2µM*	5%	-5
CC(=O)Oc1ccc(-c2csnn2)cc1	1%	4%	9%	-8%	4%	-9
CN(C)c1ccc(NC(=O)N2CCOCC2)cc1	2%	7%	10%	13µM*	8%	2
Cc1ccc(-c2nc3ncccn3c2Nc2ccc3c(c2)OCCO3)cc1	-17%	-11%	-3%	u	-10%	-8
O=C(CSc1nc2ccccc2n1CCc1ccccc1)c1ccc(O)c(O)c1	-4%	2%	-16%	4µM*	-7%	-3
Cc1ccc(-c2nnc(Nc3ccc(O)cc3)c3ccccc23)cc1S(=O)(=O)NC(C)(C)CO	x	x	x	8.9µM*	x	x
COC(=O)C1=C(C(=O)OC)[C@@H]2N(C)c3ccccc3[C@@]23C[C@@H](CO)N(C(=O)c2ccco2)C3=N1	x	-4%[12.8 µM]	3%[17.4 µM]	x	0%[17.5 µM]	5
COc1cc([C@@H]2CC(=O)c3c(O)cc(O)cc3O2)ccc1O	x	-5%	16%	x	18%	x
Oc1ccc(/C=N/Nc2ccc(C(F)(F)F)cn2)cc1	-10%	-1%	-5%	22µM*	13%	-12
COc1ccc(-n2c(=O)c3c4c(sc3n(Cc3cccc(F)c3)c2=O)CN(C(C)=O)CC4)c(OC)c1	7%	-19%	7%	-1%	4%	-2
SMILES	GAA inh	N370S GC	aGlu spleen mod	GAA glycogen	GLA spleen mod	GLA inh pH 4.5
Cc1noc(C)c1S(=O)(=O)N(CC(=O)NC1CCC(C)CC1)c1ccc(C(C)C)cc1 (stereo unspecified)	x	4%	x	x	x	x
O=C(Nc1cc(Cl)cc2c1[nH]c1cnccc12)c1cccnc1	x	-8%	-1%	x	-3%	x
CC(=O)Nc1ccn(C2OC(C(COC(C)=O)NC(=O)C(C)NC(=O)OC(C)(C)C)C(OC(C)=O)C2OC(C)=O)c(=O)n1 (stereo unspecified)	x	-3%	2%	x	8%	x
COC(=O)CNC(=O)C1CCN(S(=O)(=O)c2cccc3nsnc23)CC1	x	-27%	x	11µM*!	x	x
C[C@H]1Cc2c(COc3ccccc3)nc3c(c2CO1)CN(C(=O)C1CCCCC1)CC3	x	-10%[12.8 µM]	0%[17.4 µM]	x	-6%[17.5 µM]	12
CCOC(=O)N1CC(C)N(/[N+]([O-])=N/Oc2ccc([N+](=O)[O-])cc2[N+](=O)[O-])CC1C (stereo unspecified)	x	-8%	-11%	x	-3%	x

Source: PubChem (National Center for Advancing Translational Sciences (NCATS))
